In PubChem BioAssay (NCI) one finds growth data, which are given here for eight compounds.

Molecules are shown by their SMILES. The panel holds about 83,000 compounds, 20% with a hit somewhere; the sample as a whole holds those more often.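 The endpoint reported here, percent growth, reads 100 for growth as untreated, 0 for no net growth and -100 for all cells dead.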 A number with no mark means an inactive call. Active and inactive are the calls of the source. The calls were made as follows: active = growth percent below 10; inactive = the rest.

Some test systems named below: DU-145 prostate; K-562 leukemia; MALME-3M melanoma; MDA-MB-231 breast; RXF 393 renal; SF-268 CNS; SF-295 CNS; SF-539 CNS; UACC-257 melanoma; M14 melanoma; HCT-15 colon; HT29 colon; SNB-75 CNS; SNB-19 CNS; U251 CNS; PC-3 prostate; SK-MEL-5 melanoma; UACC-62 melanoma; LOX IMVI melanoma; SK-MEL-28 melanoma.
What all share (experiment): NCI-60 one-dose screen, 48 h (100 = growth as untreated, 0 = no growth, -100 = all killed)
Common to all, as to details: 10 µM unless noted

Turning to `C#CCO[C@H]1CC[C@H](OCC#C)[C@@H]2[C@H]1[C@H]1C[C@@H]3[C@@]4(C)CCC[C@@](C)(C(=O)OC)[C@@H]4CC[C@@]23C=C1C(C)C`, the growth is 94.3% in the experiment with DU-145 prostate; 79.7% in the experiment with K-562 leukemia; -41.7% (active) in the experiment on MALME-3M melanoma; 65% with MDA-MB-231 breast; 94.9% with RXF 393 renal; 81.1% with SF-268 CNS. Moreover, the growth in the experiment with SF-295 CNS was 92.7%; with SF-539 CNS, 70.9%; in the experiment with UACC-257 melanoma, 56%; in the experiment on M14 melanoma it was 93.8%; in the experiment on HCT-15 colon, 91.8%; in the experiment with HT29 colon, 53.6%. Also, the growth with SNB-75 CNS was 94.7%; in the experiment with SNB-19 CNS it was 96.1%; with U251 CNS, 46.8%; in the experiment with PC-3 prostate, 44.8%; with SK-MEL-5 melanoma, 87.6%; with UACC-62 melanoma, 74.6%. Further, the results for the growth in the experiment with LOX IMVI melanoma and in the experiment on SK-MEL-28 melanoma were -64.5% (active) and 102%, respectively.

In the case of `O=C(O/C(=C/c1ccccc1)C(F)(F)F)c1ccccc1`, the growth in the experiment on DU-145 prostate was 102%; with K-562 leukemia it was 101%; in the experiment on MALME-3M melanoma, 118%; with MDA-MB-231 breast, 95%; in the experiment on RXF 393 renal it was 108%; in the experiment with SF-268 CNS, 96%. Also, the growth in the experiment on SF-295 CNS is 114%; with SF-539 CNS it was 103%; in the experiment on UACC-257 melanoma it was 101%; with M14 melanoma, 107%; with HCT-15 colon, 114%; in the experiment with HT29 colon it was 110%. Also, the growth with SNB-75 CNS was 92.7%; in the experiment on SNB-19 CNS it was 110%; in the experiment with U251 CNS it was 102%; with PC-3 prostate, 104%; in the experiment with SK-MEL-5 melanoma, 102%; in the experiment on UACC-62 melanoma, 100%. For the same compound, the growth was 99.1% in the experiment on LOX IMVI melanoma and 116% in the experiment on SK-MEL-28 melanoma.

In the case of `c1cn2cc(-c3ccc4ncn(C5CCCCC5)c4c3)nc(-c3ccc4c(c3)ncn4C3CCCCC3)c2n1`, the growth with DU-145 prostate was -59.1% (active); in the experiment with K-562 leukemia, -4.74% (active); with MALME-3M melanoma, -14.3% (active); in the experiment with MDA-MB-231 breast, -68.7% (active); with RXF 393 renal it was -89.1% (active); with SF-268 CNS it was -67% (active). Besides, the growth was -86.5% (active) in the experiment with SF-295 CNS; -82.1% (active) in the experiment on SF-539 CNS; -71.5% (active) in the experiment on UACC-257 melanoma; -50.8% (active) with M14 melanoma; -11.5% (active) in the experiment on HCT-15 colon; -26.2% (active) with HT29 colon. In addition, the growth was -89.6% (active) in the experiment with SNB-75 CNS; 6.63% (active) in the experiment on SNB-19 CNS; -83.3% (active) with U251 CNS; -64.1% (active) in the experiment on PC-3 prostate; -89.4% (active) in the experiment with SK-MEL-5 melanoma; -47.7% (active) in the experiment on UACC-62 melanoma. The growth with LOX IMVI melanoma was -87.4% (active); in the experiment on SK-MEL-28 melanoma, -19.8% (active).

Turning to `COc1cccc(/C(C)=N/NC(=O)CSc2nc3ccccc3c(=O)n2CCc2ccc(S(N)(=O)=O)cc2)c1`, the growth is 18.4% in the experiment on DU-145 prostate; 32% in the experiment on K-562 leukemia; -15.2% (active) in the experiment on MALME-3M melanoma; -25.5% (active) in the experiment with MDA-MB-231 breast; 57.9% in the experiment on RXF 393 renal; 36.1% in the experiment with SF-268 CNS. In addition, the growth in the experiment with SF-295 CNS was 44%; in the experiment with SF-539 CNS it was -18.1% (active); in the experiment on UACC-257 melanoma it was 45.2%; with M14 melanoma it was 27.3%; with HCT-15 colon, 69.7%; with HT29 colon, 2.6% (active). Further, the growth was 42.1% with SNB-75 CNS; 24.7% with SNB-19 CNS; -55.4% (active) with U251 CNS; 7.25% (active) with PC-3 prostate; 1.45% (active) in the experiment with SK-MEL-5 melanoma; 25.1% in the experiment on UACC-62 melanoma. Besides, the growth in the experiment with LOX IMVI melanoma is 26%; in the experiment on SK-MEL-28 melanoma, 67.5%.

As for `O/N=C/c1ccncc1`, the growth was 103% in the experiment on DU-145 prostate; 106% in the experiment with K-562 leukemia; 98.7% in the experiment on MALME-3M melanoma; 118% with MDA-MB-231 breast; 122% in the experiment with RXF 393 renal; 111% in the experiment with SF-268 CNS. Besides, the growth was 96% with SF-295 CNS; 115% in the experiment with SF-539 CNS; 100% in the experiment with UACC-257 melanoma; 115% in the experiment with M14 melanoma; 104% with HCT-15 colon; 94.5% with HT29 colon. The growth in the experiment on SNB-75 CNS is 96.2%; in the experiment on SNB-19 CNS, 122%; in the experiment on U251 CNS, 102%; with PC-3 prostate it was 95.9%; in the experiment with SK-MEL-5 melanoma, 105%; with UACC-62 melanoma it was 111%. Moreover, the growth with LOX IMVI melanoma is 100%; in the experiment on SK-MEL-28 melanoma, 115%.

For the compound `COc1cc(C)c(Cl)cc1C1=NN(c2ccc(S(N)(=O)=O)cc2)C(/C=C/c2ccccc2)C1` (stereo not given), the growth in the experiment on DU-145 prostate was 82.6%; in the experiment with K-562 leukemia it was 23.1%; with MALME-3M melanoma it was 85.6%; in the experiment with MDA-MB-231 breast, 88.4%; in the experiment with RXF 393 renal, 58%; in the experiment on SF-268 CNS it was 70.2%. For the same compound, the growth in the experiment on SF-295 CNS was 63.7%; with SF-539 CNS, 103%; with UACC-257 melanoma, 83.4%; with M14 melanoma it was 72.2%; in the experiment with HCT-15 colon, 35.1%; in the experiment with HT29 colon, 23.2%. The growth was 65.2% in the experiment with SNB-75 CNS; 38.6% in the experiment on SNB-19 CNS; 18.3% in the experiment on U251 CNS; 7.54% (active) with PC-3 prostate; 64.9% in the experiment on SK-MEL-5 melanoma; 39.8% in the experiment on UACC-62 melanoma. The growth in the experiment with LOX IMVI melanoma is 51.6%; in the experiment on SK-MEL-28 melanoma, 88.1%.

Turning to `C=C1C(=O)O[C@H]2[C@H]1CC/C(COC(=O)NCc1cccc(OC)c1)=C\CC[C@@]1(C)O[C@@H]21`, the growth is 19.7% in the experiment with DU-145 prostate; 4.46% (active) in the experiment on K-562 leukemia; -26.4% (active) in the experiment with MALME-3M melanoma; 64.4% with MDA-MB-231 breast; -57.1% (active) with RXF 393 renal; 58.2% in the experiment with SF-268 CNS. In addition, the growth in the experiment on SF-295 CNS was 71.5%; in the experiment on SF-539 CNS, 21.4%; in the experiment with UACC-257 melanoma it was 25.4%; in the experiment with M14 melanoma, -7.62% (active); with HCT-15 colon, -3.38% (active); in the experiment with HT29 colon, -29.9% (active). The growth is 71.1% with SNB-75 CNS; 69.9% in the experiment on SNB-19 CNS; 39.4% in the experiment with U251 CNS; 40.1% in the experiment with PC-3 prostate; 29.8% in the experiment on SK-MEL-5 melanoma; 31.5% in the experiment on UACC-62 melanoma. For the same compound, the growth in the experiment with LOX IMVI melanoma is 5.61% (active); with SK-MEL-28 melanoma it was 22.5%.

Take `C=C(C)[C@@H]1CC[C@]2(C(=O)NC(COC(=O)C(Cl)Cl)(COC(=O)C(Cl)Cl)COC(=O)C(Cl)Cl)CC[C@]3(C)[C@H](CC[C@@H]4[C@@]5(C)CC[C@H](OC(C)=O)C(C)(C)[C@@H]5CC[C@]43C)[C@@H]12`: the growth in the experiment with DU-145 prostate was 50.7%; in the experiment on K-562 leukemia it was 25.2%; in the experiment with MALME-3M melanoma it was 96.2%; in the experiment on MDA-MB-231 breast it was 54.1%; in the experiment with RXF 393 renal, 42.6%; in the experiment with SF-268 CNS it was 58.8%. For the same compound, the growth with SF-295 CNS is 60.9%; in the experiment with SF-539 CNS it was 76.5%; in the experiment with UACC-257 melanoma, 79.5%; with M14 melanoma, 59.9%; in the experiment with HCT-15 colon it was 27.9%; in the experiment with HT29 colon, 4.68% (active). Further, the growth was 81.2% in the experiment with SNB-75 CNS; 70.6% in the experiment with SNB-19 CNS; 23.4% with U251 CNS; 11.1% with PC-3 prostate; 62.1% in the experiment on SK-MEL-5 melanoma; 81% in the experiment with UACC-62 melanoma. In addition, the results for the growth in the experiment with LOX IMVI melanoma and in the experiment with SK-MEL-28 melanoma were 32.4% and 86.9%, respectively.
